# According to PubChem BioAssay (NCATS):
# The source made the active and inactive calls. The call rests on the fitted dose curve; in most records, active means well fitted activation curve with a large enough effect; inconclusive means small, poorly fitted or top-dose-only effect, or effect the other way; inactive means flat fitted curve, though single readings scatter.
# Test: Cellular Toxicity (caspase-3) Renal Proximal Tubule (AID 667);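 further: cells exposed to compound for 16 hours at 37 °C before detection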
# Settings: renal proximal tubule cells, primary cells freshly taken from rat, solvent-only wells 0%, staurosporine 100%; series mostly up to 91.7 µM; caspase-3 activation: at the top concentration
# Outline: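 Caspase 3/7 activation measured by luminescent aminoluciferin release in primary rat proximal tubule cells after 16 hr compound exposure at 37 °C. AC50 from Hill-fitted concentration-response, scaled between DMSO and 10 uM staurosporine.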
SMILES,outcome,caspase-3 activation
CCCCCCCC(=O)O,inactive,
O=S(=O)(O)O,inactive,
Nc1ccn([C@H]2CS[C@@H](CO)O2)c(=O)n1,,-4.06% (inactive)
Cc1ccccc1,inactive,
CC(O)CO (stereo unspecified),inactive,
CC(C)(C)NC(=O)[C@@H]1C[C@@H]2CCCC[C@@H]2CN1C[C@@H](O)[C@H](Cc1ccccc1)NC(=O)[C@H](CC(N)=O)NC(=O)c1ccc2ccccc2n1,,19.2% (inactive)
CCOc1ccc2c(c1)C(C)=CC(C)(C)N2,,1.23% (inactive)
CCCCCCCC/C=C\CCCCCCCC(=O)O,,-4.37% (inactive)
IC(I)I,,-7.41% (inactive)
CC1=C2[C@@H]([C@H](C)CC[C@H]2/C=C(\C)C(=O)O)[C@H](O)C1,,-7.99% (inactive)
CCCCC/C=C\C/C=C\CCCCCCCC(=O)O,,-2.73% (inactive)
CC(C)=O,,3.83% (inactive)
O=CCCCC=O,,-1.98% (inactive)
CCOC(C)=O,,-11% (inactive)
CC1=C(/C=C/C(C)=C/C=C/C(C)=C/CO)C(C)(C)CCC1,,1.16% (inactive)
O=C(O)CCC(=O)C(=O)O,,4.43% (inactive)
